# Assay results: PubChem BioAssay (NCATS)
# Results filed as inconclusive are left out. Activity calls are given as the source filed them. Calls follow the shape of the dose curve; as a rule, active = well fitted cell-killing curve with a large enough effect; inconclusive = small, poorly fitted or top-dose-only effect, or effect the other way; inactive = no such curve, though single readings can be large or run the other way. Where a SMILES comes first, the peptide text is derived from it. [ ]: non-standard residue; d: D form. pGlu = O=C1CC[C@@H](C(=O)O)N1; Thz = O=C(O)[C@@H]1CSCN1
# Assay: qHTS assay to identify small molecule inhibitors of chordoma cells - UCH-1 (AID 1259355); also: nearly all actives have a fitted effect of over 55% in size
# Details: UCH-1 chordoma viability, CellTiter-Glo, 48 h, combination, with auranofin plus four topoisomerase inhibitors; series mostly up to 46.1 µM; activity, negative = inhibition: at the top concentration
# Method in brief: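 Cells (800/well) were seeded and left overnight at 37 C, 5% CO2, then treated with drugs at 15 concentrations plus a combination mix of auranofin, camptothecin, doxorubicin, rubitecan and topotecan. Viability after 48hr was read by CellTiter-Glo luminescence.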
# % is scaled to controls: 0 for no effect and ±100 for the full control effect; potency is read from the fitted curve at half-maximal effect.
Compound,"activity, negative = inhibition",Potency
O=C1CC[C@@H](C(=O)N2CSC[C@H]2C(=O)O)N1 ([pGlu]-[Thz]-OH),-12.5% (inactive),
O=C(O)c1ccccc1Nc1cccc(C(F)(F)F)c1,-6.06% (inactive),
CC(C(=O)O)c1ccc(C(=O)c2ccccc2)s1 (stereo not drawn),-22.9% [at 20.6 µM] (inactive),
CCCCCCCCCCCCCCCCCC(=O)O,-5.19% (inactive),
O=C(/C=C/c1ccccc1)NCCO,-9.12% (inactive),
Nc1ccc(O)c(C(=O)O)c1,-19.3% (inactive),
CC(C(=O)O)c1ccc2c(c1)[nH]c1ccc(Cl)cc12 (stereo not drawn),-20.1% (inactive),
COc1cc2c3cc1Oc1cc(ccc1O)C[C@@H]1c4c(cc(OC)c(O)c4Oc4ccc(cc4)C[C@@H]3N(C)CC2)CC[N+]1(C)C,-17.5% (inactive),
Cc1ccc(O)c(-n2nc3ccccc3n2)c1,-7.09% (inactive),
CC(=O)O[C@H]1C[C@@]2(C)[C@@H](C[C@@H](O)[C@H]3[C@@]4(C)CC[C@@H](O)[C@@H](C)[C@@H]4CC[C@@]32C)/C1=C(\CCC=C(C)C)C(=O)O,10.8% (inactive),
COC(=O)[C@H]1[C@H]2C[C@@H]3c4[nH]c5cc(OC)ccc5c4CCN3C[C@H]2C[C@@H](OC(=O)/C=C/c2cc(OC)c(OC)c(OC)c2)[C@@H]1OC,20.5% [at 20.6 µM] (inactive),
C=C(Nc1ccc(OCC)cc1)Nc1ccc(OCC)cc1,,inactive
CC1(C)S[C@@H]2[C@H](NC(=O)[C@H](NC(=O)N3CCN(S(C)(=O)=O)C3=O)c3ccccc3)C(=O)N2[C@H]1C(=O)O,-9.11% (inactive),
N=c1ccn2c(n1)O[C@H]1[C@H](O)[C@@H](CO)O[C@H]12,-25.8% (inactive),
O=C(O)[C@H](CC(=O)N1C[C@H]2CCCC[C@H]2C1)Cc1ccccc1,-2.51% (inactive),
COc1cccc2c1C(=O)c1c(O)c3c(c(O)c1C2=O)C[C@@](O)(C(=O)CO)C[C@@H]3O[C@H]1C[C@H](N)[C@H](O[C@@H]2CCCCO2)[C@H](C)O1,,3.98 µM (active)
Cc1nc2ccccc2n1Cc1ccc(Cl)cc1,-20.6% (inactive),
O=C(O)COc1ccc(C(=O)c2cccs2)c(Cl)c1Cl,,inactive
c1ccc2sc(SSc3nc4ccccc4s3)nc2c1,2.87% (inactive),

Compound,"activity, negative = inhibition",Potency
Nc1ccc(C(=O)O)c(O)c1,-21% (inactive),
Cc1ccc(C(=O)c2ccc(CC(=O)O)n2C)cc1,-8.11% [at 20.6 µM] (inactive),
O=C(OCc1ccccc1)c1ccccc1,1.81% (inactive),
CCC1C(=O)OCC1Cc1cncn1C (stereo not drawn),-26.6% (inactive),
Nc1c(CC(=O)O)cccc1C(=O)c1ccc(Br)cc1,-41.9% (inactive),
C=CCCCCCCCCC(=O)O,7.74% (inactive),
CC(C(=O)O)c1ccc(C(=O)c2cccs2)cc1 (stereo not drawn),-8.79% [at 20.6 µM] (inactive),
C#CC1(O)CC[C@H]2[C@@H]3CCC4=CCCC[C@@H]4[C@H]3CC[C@@]21C (stereo partly drawn),-3.58% [at 20.6 µM] (inactive),
COc1cc(/C=C/C(=O)N2CCN(CC(=O)N3CCCC3)CC2)cc(OC)c1OC,-10.1% (inactive),
C=CC(N)CCC(=O)O (stereo not drawn),-17.7% (inactive),
Cc1c(Nc2ncccc2C(=O)O)cccc1C(F)(F)F,-35.3% [at 20.6 µM] (inactive),
CN(C)CCn1nnnc1SCC1=C(C(=O)O)N2C(=O)[C@@H](NC(=O)Cc3csc(N)n3)[C@H]2SC1,6.44% [at 20.6 µM] (inactive),
CCCCCC[C@@H](O)C/C=C\CCCCCCCC(=O)O,-4.8% (inactive),
CO[C@H]1C[C@@H]2CC[C@@H](C)[C@@](O)(O2)C(=O)C(=O)N2CCCC[C@H]2C(=O)O[C@H]([C@H](C)C[C@@H]2CC[C@@H](O)[C@H](OC)C2)CC(=O)[C@H](C)C=C(C)[C@@H](O)[C@@H](OC)C(=O)[C@H](C)C[C@H](C)/C=C/C=CC=C1C,-13.8% (inactive),
CC(=O)[C@]1(O)Cc2c(O)c3c(c(O)c2[C@@H](O[C@H]2C[C@H](N)[C@H](O)[C@H](C)O2)C1)C(=O)c1c(O)cccc1C3=O,,1.58 µM (active)
CCOC(=O)c1ccccc1O,-7.56% (inactive),
CCCCC[C@H](O)/C=C/[C@@H]1[C@@H](C/C=C\CCCC(=O)O)[C@@H](O)C[C@H]1O,,inactive
C[S+](CC[C@H](N)C(=O)O)C[C@H]1O[C@@H](n2cnc3c(N)ncnc32)[C@H](O)[C@@H]1O (stereo partly drawn),,inactive
CN1[C@@H]2CC[C@H]1CC(OC(=O)C(CO)c1ccccc1)C2 (stereo partly drawn),,inactive
